A selection: hits, their analogues and other compounds. The true share with any hit is near 0.93%.
LAP4 TOR yeast = modulators of LAP4-GFP expression in yeast, primary screen, S. cerevisiae, multiplex flow cytometry, MLPCN library. 3 h; median GFP as percent of DMSO wells. GFP response vs DMSO, % at 10 µM. 320,000 compounds, 0.34% hits;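 active = GFP response vs DMSO above a set limit, about the screen mean plus 3 SD, cut at about 150% in these data; inconclusive = under 70 cell events counted for the yeast strain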
AGP1-GFP MLPCN = modulators of AGP1-GFP expression in yeast TOR pathway, primary screen, cell-based, multiplex flow cytometry, S. cerevisiae, MLPCN library; 3 h; GFP as percent of DMSO wells; GFP response vs DMSO, % at 10 µM; 320,000 compounds, 0.02% hits;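 active = GFP response relative to DMSO above a set limit, near screen average plus 3 SD, cut at about 150% in these data; inconclusive = fewer than 70 cells counted for the yeast strain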;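 also: median GFP channel fluorescence of the gated AGP1 strain per well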
RPL19A TOR yeast = RPL19A-GFP expression modulators in yeast, primary screen, cell-based, S. cerevisiae, multiplex flow cytometry, MLPCN; AID 2025, 2009; S. cerevisiae RPL19A-GFP strain, 3 h; stronger effect = lower value; percent response vs DMSO, % at 10 µM; 330,000 compounds, 0.3% hits;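 active = percent response vs DMSO below 50%; inconclusive = fewer than 70 events counted for the yeast strain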;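 also: median channel GFP fluorescence of the barcoded RPL19A-GFP strain; lower means less RPL19A-GFP as with rapamycin TOR inhibition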
MEP2-GFP yeast = modulators of MEP2-GFP levels in yeast, primary screen, S. cerevisiae, multiplex flow cytometry, MLPCN library; GFP response vs DMSO, % at 10 µM; S. cerevisiae MEP2-GFP strain, 3 h; 100% = DMSO control level; AID 2016, 2009; 330,000 compounds, 0.51% hits;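 active = GFP response versus DMSO above a set limit, roughly screen mean plus 3 SD, cut at about 180% in these data; inconclusive = fewer than 70 cells counted for a yeast strain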;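 also: median GFP fluorescence of the barcode-gated MEP2-GFP cells per well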
CIT2 TOR yeast = modulators of CIT2-GFP expression in yeast, primary screen, S. cerevisiae, GFP fusion, multiplex flow cytometry, MLPCN library; AID 2029, 2009; GFP response vs DMSO, % at 10 µM; 320,000 compounds, 0.065% hits; S. cerevisiae CIT2-GFP strain, 3 h; 100 means same as DMSO wells;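 active = GFP response relative to DMSO above a set limit, near the screen mean plus 3 SD, cut at about 150% in these data; inconclusive = Fewer than 70 cells measured for a yeast strain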;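 also: ratio of well median GFP fluorescence to mean of DMSO wells on the plate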
A number is an active result; . = inactive; ? = inconclusive; / = no result shown; + = active, no number; [ ] = dose if it differs, or a comment.

SMILES	LAP4 TOR yeast	AGP1-GFP MLPCN	RPL19A TOR yeast	MEP2-GFP yeast	CIT2 TOR yeast
Cc1nc(N2CCN(C)CC2)[nH]c(=O)c1Cc1cccc2ccccc12	.	.	.	.	.
CCOC(=O)c1c(O)c2cccc3c2n(c1=O)CC3	.	?	32[may fluoresce violet]	347[may fluoresce violet]	?
Cc1ccc(C(=O)OCC(=O)N2CCCCCC2)c(O)c1	.	.	.	.	.
COc1cc(NS(=O)(=O)c2ccc(C)cc2C)cc(OC)c1OC	.	?	48[may fluoresce violet]	484[may fluoresce violet]	?
COc1ccc(-c2nc(CSCC(=O)NC3CCCC3)c(C)o2)cc1OC	.	.	.	.	.
CCCCN(CCCC)CCNC(=O)c1cn(C)c2ccc(S(=O)(=O)N3CCCC3)cc2c1=O	.	.	.	.	.
COc1ccc(/C=N/Nc2nc(-c3cccnc3)nc3ccccc23)cc1OC	185	.	.	.	.
CCOc1cc(Cl)c(S(=O)(=O)NCCCN2CCOCC2)cc1Cl	.	.	.	.	.
Cc1ccc(-c2nnn(CC(=O)N(CC(=O)NC3CCCC3)c3ccc(F)cc3)n2)o1	.	.	.	179	.
Cc1ccc(-c2nn(-c3ccccc3)cc2CO)cc1	.	.	.	221[may fluoresce violet]	?
Cc1cc(OCc2ccc(C(=O)NN=C3CCCC3)cc2)ccc1Cl	174	.	.	.	.
COc1ccc(-c2csc(Nc3ncccc3C)n2)cc1	151	/	.	.	.
COc1cc(CN(CCN(C)C)Cc2ccccc2)ccc1OCc1ccccc1	.	.	.	.	.
O=C(CSc1nnc(Cc2cc(=O)[nH]c(=O)[nH]2)n1-c1ccccc1)N1CCCCC1	.	.	.	.	.
Cc1ccc(C)c(N2CCN(C(=O)c3ccc(Cn4c(=O)[nH]c5ccccc5c4=O)cc3)CC2)c1	.	?	.	489[may fluoresce violet]	?
FC(F)(F)c1cnc(-c2cnc(-c3ccccn3)nc2)c(Cl)c1	155	.	.	.	.
Cc1ccc(-n2c(C)cc(C(=O)COC(=O)c3ccc[nH]c3=O)c2C)cc1C	.	.	.	.	.
Cc1cc(=O)oc2cc(OCC(=O)NCCCn3ccnc3)ccc12	.	.	.	.	.
CCCCC[C@H]1CN(CCCC)C(=O)[C@@H]1CC(=O)NCc1ccc(OC)cc1	.	.	.	.	.
Cc1nc(C)n(CCNS(=O)(=O)c2ccc(C)c(C)c2)n1	.	.	.	.	.
Cc1ccc(OCC(=O)Nc2ccc(S(=O)(=O)N3CCN(C)CC3)cc2)cc1	.	.	.	.	.
Cc1[nH]c(=O)[nH]c(=O)c1Cc1cccc2ccccc12	.	?	48[may fluoresce violet]	323[may fluoresce violet]	?
O=C(CN1CCN(S(=O)(=O)c2ccc3ccccc3c2)CC1)Nc1ccc2c(c1)CCC2	.	?	30[may fluoresce violet]	250[may fluoresce violet]	?
Cc1c(C(=O)OC(C)CCN(C)C)oc2ccccc12 (centres undefined)	.	.	.	176[may fluoresce violet]	?
CN(C)C(=O)CN1CCN(Cc2cn(C)nc2-c2ccc3c(c2)OCCO3)CC1	.	.	.	.	.
SMILES	LAP4 TOR yeast	AGP1-GFP MLPCN	RPL19A TOR yeast	MEP2-GFP yeast	CIT2 TOR yeast
O=C(NCCO)c1c(O)c2cccc3c2n(c1=O)CC3	.	.	.	.	.
CCOc1ccc(S(=O)(=O)NCC2CCCO2)c2cccnc12 (centres undefined)	.	.	.	.	.
O=C(CSc1nnc(CCCN2C(=O)c3cccc4cccc(c34)C2=O)n1-c1ccccc1)N1CCCCC1	.	?	22[may fluoresce violet]	248[may fluoresce violet]	?
C/C=C(\C)C(=O)O[C@@H]([C@H](O)c1cc2ccc(=O)oc2cc1OC)C(C)(C)O	.	.	.	.	.
Cc1cccnc1NC(=O)C(C)N1C(=O)c2ccccc2C1=O (centres undefined)	.	.	.	738[may fluoresce violet]	?
CCOc1ccc(CN(C)c2nc(-c3cccnc3)nc3ccccc23)cc1OC	.	?	48[may fluoresce violet]	259[may fluoresce violet]	?
COc1ccc(NS(=O)(=O)c2cccc(C(=O)NCc3ccco3)c2)cc1	.	.	.	.	.
CCOc1ccc(S(=O)(=O)NCC2CCCO2)c2ccccc12 (centres undefined)	.	.	47[may fluoresce violet]	.	?
CCN(CC)S(=O)(=O)c1cc([N+](=O)[O-])ccc1NNC(=O)Nc1ccc(Cl)c(Cl)c1	.	?	.	376[may fluoresce violet]	?
CC(C)NC(=O)Cn1cc(C(=O)C(=O)N2CCOCC2)c2ccccc21	.	.	.	.	/
Oc1ccc(/C=N/Nc2nc(-c3cccnc3)nc3ccccc23)c(O)c1	.	.	.	.	.
Cc1c(C(=O)OCC(C)(C)CN(C)C)oc2ccccc12	.	.	.	.	/
CCCCN(C)C(=O)CC(NS(=O)(=O)c1ccc(NC(C)=O)cc1)C(C)C (centres undefined)	.	.	.	253[may fluoresce violet]	?
CCOC(=O)c1cc(-c2csc(Nc3c(C)cc(C)cc3C)n2)on1	.	.	.	.	.
COc1ccccc1NC(=O)CCCCCN1C(=O)c2cccc([N+](=O)[O-])c2C1=O	.	.	.	.	.
Nc1ccc(Sc2ccc([N+](=O)[O-])cc2)cc1	.	.	.	.	.
C[n+]1ccccc1/C=C1\Sc2ccccc2N1CCO	.	.	.	.	.
COc1ccc(NC(=O)NCc2ccc3c(c2)OCO3)cc1OC	.	.	.	.	.
O=C(COc1ccccc1)Nc1ccc(S(=O)(=O)N2CCCCCC2)cc1	.	.	.	226[may fluoresce violet]	?
COc1ccc(-c2nn(-c3ccccc3)cc2CO)cc1	.	.	.	.	.
CC(C)NC(=O)COc1ccc(OCc2ccccc2)cc1	.	.	.	.	.
CCN1/C(=C/c2ccc3cccc(C)c3[n+]2CC)Sc2ccccc21	+[may fluoresce green]	353[may fluoresce green]	.	+[may fluoresce green]	+[may fluoresce green]
O=C(O)c1ccc(-c2ccc(Cl)cc2Cl)o1	.	.	.	.	.
Cc1ccc(C(C[N+](=O)[O-])Sc2ccc(N)cc2)cc1 (centres undefined)	201	.	.	.	.
O=C(COc1ccc(OCc2ccccc2)cc1)NN=C1CCCC1	152	.	.	.	.
SMILES	LAP4 TOR yeast	AGP1-GFP MLPCN	RPL19A TOR yeast	MEP2-GFP yeast	CIT2 TOR yeast
COC(c1ccccc1)c1nc2ccccc2[nH]c1=O (centres undefined)	.	?	.	188[may fluoresce violet]	?
Cc1cc(C)c(S(=O)(=O)NCC2CCC(C(=O)NCc3ccccn3)CC2)c(C)c1 (centres undefined)	.	.	.	.	.
Clc1ccc(Nc2ncnc3ccc(Br)cc23)cc1	166	.	.	.	.
COc1ccc(NC2CCCN(C(=O)CCC(=O)c3ccc(F)cc3)C2)cc1 (centres undefined)	.	.	.	.	.
CC(NC(=O)c1ccccc1NC(=O)CN1CCc2ccccc2C1)c1ccccc1 (centres undefined)	.	.	.	.	.
CCN(CC)c1ccc(/C=C2\SC(=O)N(C(C)C)C2=O)o1	256	.	.	.	.

Screens (PubChem BioAssay)
